Test results: PubChem BioAssay (NCI)
About 83,000 compounds went through this panel and 20% of them were active in at least one assay; those are over-represented in the sample as a whole.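 Cells were grown in 96-well plates and exposed to the test compound at a single concentration for 48 hours; results are reported as percent growth, with values below 10 considered active.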 Unmarked numbers belong to inactive results. Active and inactive are the calls of the source.

Assays:
Assay in all cases: NCI-60 one-dose screen, 48 h (100 = growth as untreated, 0 = no growth, -100 = all killed)
HT29 colon = conditions: 10 µM unless noted
SNB-75 CNS = conditions: 10 µM unless noted
SNB-19 CNS = conditions: 10 µM unless noted
U251 CNS = conditions: 10 µM unless noted
PC-3 prostate = conditions: 10 µM unless noted
UACC-62 melanoma = conditions: 10 µM unless noted
LOX IMVI melanoma = conditions: 10 µM unless noted
SK-MEL-28 melanoma = conditions: 10 µM
SK-MEL-2 melanoma = conditions: 10 µM unless noted
SN12C renal = conditions: 10 µM unless noted
UO-31 renal = conditions: 10 µM unless noted
TK-10 renal = conditions: 10 µM unless noted
ACHN renal = conditions: 10 µM unless noted
CAKI-1 renal = conditions: 10 µM unless noted
A498 renal = conditions: 10 µM unless noted
CCRF-CEM leukemia = conditions: 10 µM unless noted
MOLT-4 leukemia = conditions: 10 µM unless noted
SR leukemia = conditions: 10 µM unless noted
EKVX NSCLC = conditions: 10 µM unless noted
SK-MEL-5 melanoma = conditions: 10 µM unless noted

Row | Structure (SMILES) | growth (HT29 colon) | growth (SNB-75 CNS) | growth (SNB-19 CNS) | growth (U251 CNS) | growth (PC-3 prostate) | growth (UACC-62 melanoma) | growth (LOX IMVI melanoma) | growth (SK-MEL-28 melanoma) | growth (SK-MEL-2 melanoma) | growth (SN12C renal) | growth (UO-31 renal) | growth (TK-10 renal) | growth (ACHN renal) | growth (CAKI-1 renal) | growth (A498 renal) | growth (CCRF-CEM leukemia) | growth (MOLT-4 leukemia) | growth (SR leukemia) | growth (EKVX NSCLC) | growth (SK-MEL-5 melanoma)
1 | COc1c2ccoc2c(/C=C/C=O)c2oc(-c3ccccc3)cc(=O)c12 | 87.1% | 95.2% | 87.1% | 16.3% | 37.9% | 83% | -41% (active) | 102% | 78.2% | 38.7% | 60.1% | 93.8% | 91.5% | 93.1% | 72.4% | 0.373% (active) | 10.4% | 5.33% (active) |  | 
2 | COc1ccc(-c2nc(-c3ccccc3)c(-c3ccccc3)[nH]2)cc1OC1CCCCC1 | 99.1% | 78.7% | 85.8% | 90.3% | 64.8% | 76.7% | 83.4% | 96.4% | 95.1% | 81.6% | 59.3% | 115% | 68.9% | 71.7% | 68.2% | 91.6% | 79.4% |  |  | 
3 | CCCCC1COc2cccc3c2N1C=C/C3=C\C(=O)N(C)c1ccccc1 (centres undefined) | 49.7% | 72.1% | 52.3% | 33.9% | 51.2% | 36% | 51.2% | 75% | 71.1% | 64.9% | 59.3% | 108% | 68.9% | 72% | 86.1% | 47.6% | 55.7% | 66.6% | 45.8% | 
4 | COc1cc(CNC(=O)c2ccsc2Nc2ccnc(C(F)(F)F)c2)ccc1O | 97.8% | 101% | 96% | 95.4% | 88.1% | 102% | 91.7% | 118% | 103% | 94.6% | 82.7% | 99.8% | 98.2% | 95.7% | 93% | 83.7% | 85.4% |  |  | 
5 | COc1ccc(-c2cn[nH]c2-c2ccc(OC)c(O)c2)cc1 | 94.3% | 87.6% | 76.5% | 63.1% | 84% | 66% | 59.5% | 89.1% | 42% | 91.3% | 85.1% | 88.6% | 92.2% | 75% | 59% | 71.9% | 67.4% | 33.7% | 84.9% | 
6 | CCCCCCc1cc2cc(-c3csc(/C=C/c4ccccc4)n3)c(=O)oc2cc1O | -37.8% (active) | 3.13% (active) | 55.3% | 0.326% (active) | 25.1% | -68.3% (active) | -47.1% (active) | -96.1% (active) | -71.5% (active) | 34.9% | 13.5% | 49% | 41.6% | 32.8% | -25.3% (active) | 2.21% (active) | 4.75% (active) | -7.16% (active) |  | 
7 | Clc1ccc(Nc2scc3[n+]2CCC3)cc1 | 106% | 94.3% | 98.4% | 98% | 89.2% | 87.3% | 102% | 100% | 106% | 98.2% | 81.3% | 111% | 104% | 84.8% | 82.5% | 95.8% | 94.6% | 113% | 60.3% | 
8 | O=C(Nc1ccc(I)cc1F)c1cc(Br)ccc1O | 30.4% | -26.1% (active) | 19% | -14.5% (active) | 7.44% (active) | -19.2% (active) | 6.07% (active) | -3.35% (active) | -26.5% (active) | 3.31% (active) | 8.84% (active) | 1.98% (active) | 4.42% (active) | -18.9% (active) | -62.1% (active) | 7.25% (active) | -12.2% (active) |  | 6.95% (active) | 
9 | COC(=O)c1c2c(c(C)[n+]([O-])c1C)C(=O)C(NCc1ccc(Br)cc1)=CC2=O | 9.96% (active) | 84.5% | 19% | 9.45% (active) | 27.6% | -16.2% (active) | 16.9% |  | 47.1% | 4.82% (active) | 60.9% | 84.4% | 32.6% | 46.4% |  | 34.3% | 35% | 30.2% | 31.8% | 
10 | O=C(Nc1nc2c(s1)CCc1c-2c(Br)n(Cc2ccccc2)c1Br)c1ccccc1 | 51.6% | -10.7% (active) | 65.7% | 57.3% | 67.3% | 62.4% | 68.5% | 66% | 89.4% | 87.7% | 57.6% | 54.9% | 46.8% | 67.4% | 75% | 77% | 83.1% | 70.3% |  | 
11 | COc1ccc(CCN2C(=O)CCSC2=S)cc1 | 18% | 54.1% | 84% | 92.2% |  | 77.1% | 8% (active) | 77.7% | 85.4% | 46.4% | 59.9% | 39.1% | 42.3% | 44.8% | 82.9% | 30% | 64.1% | 18.1% | 101% | 94.1%
12 | Cc1ccc(OCCCCCCNCCO)c(C)c1 | 22.4% | 31.1% | 14.5% | 3.86% (active) | 16% | -42% (active) | -1.77% (active) | 15.5% | 2.48% (active) | 7.94% (active) | -21% (active) | 28.9% | 15.3% | -8.91% (active) | 35.3% | 7.2% (active) | 10.6% | 11.2% |  | 
13 | COc1ccc(CCN2C(=O)CCSC2=S)cc1OC | 107% | 84.7% | 103% | 97.2% |  | 94.6% | 91.1% | 98.2% | 102% | 92.3% | 79.2% | 61.4% | 102% | 95.2% | 99.3% | 73.6% | 100% | 33.2% | 97.4% | 94.6%
14 | CCOc1cccc(/C=N\Nc2nc(=O)cc(C(=O)OC)s2)c1O | 76.1% | 77.8% | 75.9% | 57.6% | 72.8% | 63% | 61.7% | 87.2% | 99.6% | 59.1% | 49.7% | 107% | 68.8% | 65.9% | 87.2% | 38.4% | 53.6% | 50.7% |  | 
15 | CCCc1c(C)c2sc(=O)[nH]c2[nH]c1=O | 110% | 99.1% | 101% | 99.5% |  | 105% |  |  | 108% | 107% | 94.8% | 110% | 106% | 99% | 112% | 124% | 106% | 109% | 98.8% | 100%
16 | COc1ccc(/C=C2\CCC/C(=C\c3ccc(OC)c(OC)c3)C2=O)cc1OC | 1.7% (active) | 0.689% (active) | 37.8% | 12.3% | 40.8% | -2.18% (active) | -35% (active) |  | 86.4% | 8.6% (active) | 19.3% | 7.6% (active) |  | 3.35% (active) | 35.5% | 5.72% (active) | 6.9% (active) | 14.3% | 25.9% | 
17 | CC1=CCC(OC(=O)C(C)(C)CCC(O)(C(=O)OC2(C(C)C)CCC3(C)OC3C2)C(C)C)(C(C)C)CC1 (centres undefined) | -70.2% (active) | -98% (active) | -97.2% (active) | -98.8% (active) |  | -94.2% (active) | -90.5% (active) | -96.9% (active) | -91.6% (active) | -43.8% (active) | -99.2% (active) | -99.2% (active) | -94.8% (active) | -100% (active) | -83.1% (active) | -19.2% (active) | -30.3% (active) | 11.3% | -63% (active) | -97.2% (active)
18 | COc1ccc(C2C3=C(COC3=O)N(CCO)c3cc4c(cc32)CCC4)cc1OC (centres undefined) | -3.07% (active) | -28% (active) | 27.8% | 20% | 23.4% | 36.7% | 44% |  |  | 38.8% | 42% | 14.1% | 47.6% | 8.75% (active) | 29% | 18.6% | 24% | 25% | 23.3% | 
